# Experiments:
# Assay in all cases: yeast three-hybrid, YBZ-1, SC-Leu-His + 0.5 mM 3-AT, 4 days
# Details in all cases: tags: N-Gal4 AD-HA kept; label: inside an RPR1-promoter hybrid RNA with tandem MS2 sites; ssRNA
# PUM1 PUF domain R5-QKR = PUM1 PUF domain R5-QKR (Homo sapiens, UniProt Q14671 828-1176, C1007Q;R1008K;Q1011R)
# Method in brief: (§1)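 The interaction score is the logarithmic change in variant frequency from input to selection. It uses log2, with a pseudocount of 1 for absent variants, and frequencies came from PCR-amplified, Illumina-sequenced repeat regions. The libraries were Pumilio-1 PUF domains randomized at the three base-contacting residues per repeat, co-expressed with matching RNA elements in strain YBZ-1 (LexA–MS2 coat fusion, HIS3 reporter). Plating lasted four days on SC-Leu (input) or SC-Leu-His + 0.5 mM 3-AT (selection).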
# PUM1 PUF domain R3-PFF = PUM1 PUF domain R3-PFF (Homo sapiens, UniProt Q14671 828-1176, C935P;R936F;Q939F)
# Method in brief: as §1
# PUM1 PUF domain R3-WCR = PUM1 PUF domain R3-WCR (Homo sapiens, UniProt Q14671 828-1176, C935W;R936C;Q939R)
# Method in brief: as §1
# PUM1 PUF domain R7-RTQ = PUM1 PUF domain R7-RTQ (Homo sapiens, UniProt Q14671 828-1176, S1079R;N1080T;E1083Q)
# Method in brief: as §1
# PUM1 PUF domain R7-ISK = PUM1 PUF domain R7-ISK (Homo sapiens, UniProt Q14671 828-1176, S1079I;N1080S;E1083K)
# Method in brief: as §1
# PUM1 PUF domain R4-EYG = PUM1 PUF domain R4-EYG (Homo sapiens, UniProt Q14671 828-1176, N971E;H972Y;Q975G)
# Method in brief: as §1
# PUM1 PUF domain R7-CFP = PUM1 PUF domain R7-CFP (Homo sapiens, UniProt Q14671 828-1176, S1079C;N1080F;E1083P)
# Method in brief: as §1
# PUM1 PUF domain R3-YWW = PUM1 PUF domain R3-YWW (Homo sapiens, UniProt Q14671 828-1176, C935Y;R936W;Q939W)
# Method in brief: as §1
# PUM1 PUF domain R3-FCG = PUM1 PUF domain R3-FCG (Homo sapiens, UniProt Q14671 828-1176, C935F;R936C;Q939G)
# Method in brief: as §1
# PUM1 PUF domain R3-DRE = PUM1 PUF domain R3-DRE (Homo sapiens, UniProt Q14671 828-1176, C935D;Q939E)
# Method in brief: as §1
sequence,measurement,setting,value
GGCUAGAACUAGUGGAUCCCCCGGCGCCCGGCGGCUCGAGCCCGGGUAAGUGUCAAUAGUCUGCAUGCCGCCGGGCGCCAUGCCUGCAGGUCGACUCUAGAAAACAUG,binding signal,PUM1 PUF domain R5-QKR,5.65 log2 enrichment (interaction score)
GGCUAGAACUAGUGGAUCCCCCGGCGCCCGGCGGCUCGAGCCCGGGUAAGUGUAAUUAGUCUGCAUGCCGCCGGGCGCCAUGCCUGCAGGUCGACUCUAGAAAACAUG,binding signal,PUM1 PUF domain R3-PFF,3.19 log2 enrichment (interaction score)
same,binding signal,PUM1 PUF domain R3-WCR,1.63 log2 enrichment (interaction score)
GGCUAGAACUAGUGGAUCCCCCGGCGCCCGGCGGCUCGAGCCCGGGUAAGUUUAAAUAGUCUGCAUGCCGCCGGGCGCCAUGCCUGCAGGUCGACUCUAGAAAACAUG,binding signal,PUM1 PUF domain R7-RTQ,4.75 log2 enrichment (interaction score)
same,binding signal,PUM1 PUF domain R7-ISK,2 log2 enrichment (interaction score)
GGCUAGAACUAGUGGAUCCCCCGGCGCCCGGCGGCUCGAGCCCGGGUAAGUGUAUAUAGUCUGCAUGCCGCCGGGCGCCAUGCCUGCAGGUCGACUCUAGAAAACAUG,binding signal,PUM1 PUF domain R4-EYG,1.12 log2 enrichment (interaction score)
GGCUAGAACUAGUGGAUCCCCCGGCGCCCGGCGGCUCGAGCCCGGGUAAGUAUAAAUAGUCUGCAUGCCGCCGGGCGCCAUGCCUGCAGGUCGACUCUAGAAAACAUG,binding signal,PUM1 PUF domain R7-CFP,2.42 log2 enrichment (interaction score)
GGCUAGAACUAGUGGAUCCCCCGGCGCCCGGCGGCUCGAGCCCGGGUAAGUGUAAGUAGUCUGCAUGCCGCCGGGCGCCAUGCCUGCAGGUCGACUCUAGAAAACAUG,binding signal,PUM1 PUF domain R3-YWW,4.57 log2 enrichment (interaction score)
same,binding signal,PUM1 PUF domain R3-FCG,5.32 log2 enrichment (interaction score)
same,binding signal,PUM1 PUF domain R3-DRE,5.66 log2 enrichment (interaction score)
same,binding signal,PUM1 PUF domain R3-WCR,4.82 log2 enrichment (interaction score)
GGCUAGAACUAGUGGAUCCCCCGGCGCCCGGCGGCUCGAGCCCGGGUAAGUGUAAAUAGUCUGCAUGCCGCCGGGCGCCAUGCCUGCAGGUCGACUCUAGAAAACAUG,binding signal,PUM1 PUF domain R4-EYG,3.15 log2 enrichment (interaction score)
same,binding signal,PUM1 PUF domain R3-FCG,0.82 log2 enrichment (interaction score)
same,binding signal,PUM1 PUF domain R3-PFF,1.1 log2 enrichment (interaction score)
GGCUAGAACUAGUGGAUCCCCCGGCGCCCGGCGGCUCGAGCCCGGGUAAGUGUACAUAGUCUGCAUGCCGCCGGGCGCCAUGCCUGCAGGUCGACUCUAGAAAACAUG,binding signal,PUM1 PUF domain R4-EYG,0.47 log2 enrichment (interaction score)
